The results in this text go back to the supplement of paper PMC6555819.

The test system of this assay is VDR:RXRa (NR concentration 270 nM, RXRa partner concentration 90 nM). The assay can be described thus: PBM binding z-score (relative to random genomic background probes); higher = stronger binding; sequences stand for … in GC…GCGATTGACAGCGTAGAATGAAGG
How it is done:
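Protein-binding microarray (Agilent 4x180K custom design, double-stranded 60-nt probes: 5' GC cap, 34-nt variable region, 24-nt constant primer region; full probe sequence given). Purified or IVT nuclear receptor:RXRα heterodimers (3:1 NR:RXRα, mostly 270:90 nM) or homodimers were incubated for 1 h in PBS with 2% milk and no ligand, then detected with Alexa488 antibodies. Fluorescence from o1-orientation probes (~5 replicates averaged) was converted to z-scores against 500 random hg19 background probes. Variable regions are seed direct-repeat (DR0–DR5) sites, all their single-nucleotide variants and half-site ablations.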
CCTCGGAGGACAACAGGGGGTCAGAGCTGCCAGA gave a PBM binding z-score of 3.17. The same measure for AGAATGAGGTTATACGTAGATCAGGGCAGAAAGT: 1.67; for TCTTGTAGATCAAGCAGGTCAAGAAAGCCTGAGT: 2.28. Then TCTTGTAGATCAATAGAGGTTATGAAAGTGCGCT, with 1.92; and GCTCGGAGGCCAAGGTCAGAGCTTTGTCCGTAGA, with 1.16; and ACAGACAGGTGAGAGAAGGTAACTCAGCTGGACG, with -0.382.

As for GGAACTAGGGCAAGTTGATAGCAGAGTTTGATGG, the PBM binding z-score was -0.183. The same measure for TCTTGTAGATCAATAGAGGTTAAGATAGTGCGCT: 1.65; for ATTATTAGTTGACTTAGGGCAACCGATACGACGC: 0.926; for CCGCCTGGGGCAGAAAGGTTACCATACCATCCGG: 0.57. Then CTAACTAGGTCATCCAGGACAGTGAATACATTGA, with 4.72; and GCTAGTTGGGCAGTAAAAGGTCACACACCGGTCG, with 3.62. Then GGTCGGAGGACAAGGTCAGAGCTTTGTCCGTAGA, with 1.78; and AGAATGAGGTTAGTAAGATCAGGGAATTGCGGTC, with 0.837; and CTCGAAAAGTCGGTTGAGGTGAGTATACGGATAA, with -0.065.

As to GCGACTGGGGCATCAGCAGGTAACCATAACTTAA, the PBM binding z-score was -0.245. Consider CAAACTAGGTCACAGAGGTCAAAGTGCGTGCGTA, for which the PBM binding z-score is 8.02.

With ATATGTAGGTTATCCGGTCATTCAGTTTGCGCAT, the PBM binding z-score came to 2.65.

Sequence AGAATGAGGTTATTCAGATCAGGGAATTGCGGTC gave a PBM binding z-score of 2.7.

Sequence ATTAGTTGGTCAGCTGAGGTCACACACAATTCGG returned a PBM binding z-score of 4.76.

Sequence GCTGCTAGGTAAACTGATGGTCAGCTAAAGCTCG had a PBM binding z-score of -0.576. In turn, ATCTCCAGGTAAGACTCAGTTCAGTGAAGAACGC showed a PBM binding z-score of 1.05. As to TCATATAGGTAAATGCTAGGGGAAAGTCCGATCT, the PBM binding z-score came to 0.846.

On to TCTATGAGTTGATTAGGGCAACCGAAACAGCGGA, for which the PBM binding z-score worked out at 0.54. Then CTCGAAAGGTCGGTTGAGGTGAGGATACGGATAA, with 2.29; and ACAGATAGGTGATGAAGGTAACTCAGGCTATCAT, with 0.219. The same measure for CCTGCTAGGTCAATGGTCAGTTAAAGCAGCTCGC: 0.89. The same measure for TCCAGTAGGTTACCAATGGGGCATTCAGCTTTCT: 0.0983. In turn, CGAACGAGGGCATGAGTTGATATCAAATGCCGAT yielded a PBM binding z-score of 1.44.

The sequence AGAATGAGGTTAAGATCTGGGAAACAGAATACAT showed a PBM binding z-score of 1.13.

ACTAGCAGGCCATGTTTGGGTCACTCAAACAAAG had a PBM binding z-score of 0.631. In turn, ATCTCTAGTTAACCAAGTTCAGTGAATGCCGAAC came in with a PBM binding z-score of 2.46. The same measure for TCTTGTAGATCAAGCAGGTTAAGAATGCCTGAGT: 0.48. The same measure for ATCTCTAGCTAAAGTTCAGTGAAAGATCGATAGA: 1.49; for CGTCCAAGGTGATAGGAGGTCAGTGAAGACAGAT: 3.08; for ATATGTAGGTTAGCTGGGGTCAGTCAGACTAGGC: 4.52. As to TTACCAAGGTGAAAGGTCTTTGATGCACGCCTTG, the PBM binding z-score is 0.479. ACAGACAGGTAATGAAGGTAACTCAGGCTATCAT returned a PBM binding z-score of 0.244. Then ACTTACGGGTCAACGCGGTTATAGCACGCGTATA, with 6.31; and CGTCCAAGGTCAATGCTAGGTCAGGGAAAGCATT, with 4.75.
